The source made the active and inactive calls. The calls were made as follows: active = hit-call score of the fitted dose curve at least 0.9, where 1 is the maximum; inactive = score below 0.9.
Columns and labels:
[1] = read-out: TIMP metallopeptidase inhibitor 1 (TIMP1), TIMP1 (gene 7076); experiment: BSK_hDFCGF_TIMP1: BioMAP Diversity Plus: hDFCGF Assay for TIMP metallopeptidase inhibitor 1 (TIMP1) Biomarker Activity (AID 2283062); conditions: primary human foreskin fibroblasts; actives raise or lower the signal
How it was run: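 TIMP-1 measured by ELISA 24 h after chemical dosing of primary human skin fibroblasts, with gain or loss fitted relative to DMSO. Parallel SRB staining (560 nm) monitored overt cytotoxicity.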

[2] = read-out: Matrix Metallopeptidase 1 (MMP1), MMP1 (gene 4312); experiment: BSK_hDFCGF_MMP1: BioMAP Diversity Plus: hDFCGF Assay for Matrix Metallopeptidase 1 (MMP1) Biomarker Activity (AID 2283064); conditions: primary human foreskin fibroblasts; actives raise or lower the signal
How it was run: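 Primary human foreskin fibroblasts exposed to chemicals for 24 h; MMP1 measured by ELISA. Cytotoxicity tracked by SRB staining in parallel cultures; bidirectional fit relative to DMSO.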

[3] = read-out: Vascular cell adhesion molecule 1 (VCAM1), VCAM1 (gene 7412); experiment: BSK_hDFCGF_VCAM1: BioMAP Diversity Plus: hDFCGF Assay for Vascular cell adhesion molecule 1 (VCAM1) Biomarker Activity (AID 2283065); conditions: primary human foreskin fibroblasts; actives raise or lower the signal
How it was run: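 ELISA readout of VCAM-1 on human dermal fibroblast primary cultures, 24 h after chemical exposure. Gain or loss of signal fitted in both directions against DMSO baseline.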

[4] = read-out: Plasminogen activator inhibitor-1 (PAI1), SERPINE1 (gene 5054); experiment: BSK_hDFCGF_PAI1: BioMAP Diversity Plus: hDFCGF Assay for Plasminogen activator inhibitor-1 (PAI1) Biomarker Activity (AID 2283066); conditions: primary human foreskin fibroblasts; actives raise or lower the signal
How it was run: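 Human foreskin fibroblast primary cells, 24 h chemical exposure; PAI-1 measured by ELISA. Bidirectional fitting relative to DMSO; parallel cultures stained with SRB for total protein to flag overt cytotoxicity.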

[5] = read-out: Intercellular Adhesion Molecule 1 (ICAM1), ICAM1 (gene 3383); experiment: BSK_KF3CT_ICAM1: BioMAP Diversity Plus: KF3CT Assay for Intercellular Adhesion Molecule 1 (ICAM1) Biomarker Activity (AID 2283067); conditions: primary human keratinocytes with fibroblasts; actives raise or lower the signal
How it was run: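 Cell-surface ICAM-1 was measured by ELISA 24 h after dosing primary human skin keratinocytes co-cultured with fibroblasts. Parallel SRB staining tracked overt cytotoxicity. Gain or loss of signal was fitted relative to DMSO.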

[6] = read-out: Interferon-gamma inducible Protein 10 (IP10), CXCL10 (gene 3627); experiment: BSK_KF3CT_IP10: BioMAP Diversity Plus: KF3CT Assay for Interferon-gamma inducible Protein 10 (IP10) Biomarker Activity (AID 2283068); conditions: primary human keratinocytes with fibroblasts; actives raise or lower the signal
How it was run: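 ELISA read-out of IP-10 after 24 h chemical dosing of human skin primary co-culture (keratinocytes, foreskin fibroblasts). Gain or loss of signal relative to DMSO, bidirectional curve fit.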

[7] = BSK_KF3CT_SRB: Viability Assessment in the BioMAP Diversity Plus: KF3CT Assay (AID 2283069); conditions: primary human keratinocytes with fibroblasts;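 also: total protein by sulforhodamine B staining as a cytotoxicity measure; read 24 h after compound addition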
How it was run: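 Human keratinocyte and foreskin fibroblast co-culture exposed to chemical for 24 h. Total protein measured in parallel cultures by 0.1% sulforhodamine B staining after 10% TCA fixation, read at 560 nm; bidirectional fit relative to DMSO.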

[8] = read-out: Interleukin-1 alpha (IL1a), IL1A (gene 3552); experiment: BSK_KF3CT_IL1a: BioMAP Diversity Plus: KF3CT Assay for Interleukin-1 alpha (IL1a) Biomarker Activity (AID 2283070); conditions: primary human keratinocytes with fibroblasts; actives raise or lower the signal
How it was run: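 Primary human keratinocyte plus foreskin fibroblast co-culture, dosed and measured at 24 h in 96-well plates. IL-1a level quantified by ELISA; bidirectional fit relative to DMSO.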

[9] = read-out: TIMP metallopeptidase inhibitor 2 (TIMP2), TIMP2 (gene 7077); experiment: BSK_KF3CT_TIMP2: BioMAP Diversity Plus: KF3CT Assay for TIMP metallopeptidase inhibitor 2 (TIMP2) Biomarker Activity (AID 2283071); conditions: primary human keratinocytes with fibroblasts; actives raise or lower the signal
How it was run: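 Co-culture of human primary keratinocytes and foreskin fibroblasts, measured 24 h after chemical dosing. TIMP-2 quantified by ELISA and fitted in both directions relative to DMSO. Cytotoxicity checked in parallel cultures by SRB total-protein staining.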

[10] = read-out: Transforming growth factor beta 1 (TGFb1), TGFB1 (gene 7040); experiment: BSK_KF3CT_TGFb1: BioMAP Diversity Plus: KF3CT Assay for Transforming growth factor beta 1 (TGFb1) Biomarker Activity (AID 2283072); conditions: primary human keratinocytes with fibroblasts; actives raise or lower the signal
How it was run: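 Human keratinocyte/foreskin fibroblast co-culture; TGF-b1 measured by ELISA 24 h after dosing, fitted bidirectionally versus DMSO. Cytotoxicity checked in parallel cultures by total protein (SRB staining, 560 nm).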

[11] = read-out: C-C motif chemokine 2 (Homo sapiens) (UniProt P13500); experiment: BSK_KF3CT_MCP1: BioMAP Diversity Plus: KF3CT Assay for Monocyte Chemoattractant Protein 1 (MCP1/CCL2) Biomarker Activity (AID 2283073); conditions: primary human keratinocytes with fibroblasts; actives raise or lower the signal
How it was run: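 ELISA read-out of MCP-1, 24 h post-dose, in primary human skin keratinocytes co-cultured with fibroblasts. Parallel SRB staining monitors cytotoxicity; changes fitted both directions relative to DMSO.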

[12] = read-out: Matrix Metallopeptidase 9 (MMP9), MMP9 (gene 4318); experiment: BSK_KF3CT_MMP9: BioMAP Diversity Plus: KF3CT Assay for Matrix Metallopeptidase 9 (MMP9) Biomarker Activity (AID 2283074); conditions: primary human keratinocytes with fibroblasts; actives raise or lower the signal
How it was run: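 Human keratinocyte and foreskin fibroblast co-culture exposed to chemicals for 24 h; MMP9 biomarker measured by ELISA, bidirectional fitting relative to DMSO; cytotoxicity tracked by SRB total protein staining in parallel cultures.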

[13] = read-out: urokinase plasminogen activator (uPA), PLAU (gene 5328); experiment: BSK_KF3CT_uPA: BioMAP Diversity Plus: KF3CT Assay for urokinase plasminogen activator (uPA) Biomarker Activity (AID 2283075); conditions: primary human keratinocytes with fibroblasts; actives raise or lower the signal
How it was run: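 Primary human keratinocyte/foreskin fibroblast co-culture exposed to chemical; uPA measured by ELISA at 24 h. Bidirectional fit versus DMSO, with parallel SRB total-protein staining for cytotoxicity.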

[14] = read-out: CD40, CD40 (gene 958); experiment: BSK_LPS_CD40: BioMAP Diversity Plus: LPS Assay for CD40 Biomarker Activity (AID 2283076); conditions: primary human HUVEC with PBMC; actives raise or lower the signal
How it was run: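 In the LPS system of human endothelial cells with peripheral blood mononuclear cells, CD40 levels were read by ELISA 24 h post-treatment. Signal changes in either direction were fitted against the DMSO baseline, with parallel SRB protein staining.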

[15] = read-out: E-selectin (Homo sapiens) (UniProt P16581); experiment: BSK_LPS_Eselectin: BioMAP Diversity Plus: LPS Assay for Eselectin Biomarker Activity (AID 2283077); conditions: primary human HUVEC with PBMC; actives raise or lower the signal
How it was run: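 E-selectin ELISA on LPS-stimulated endothelial cell/PBMC co-cultures, read 24 h post-treatment; gains and losses fitted against DMSO. Parallel SRB staining (0.1% SRB after 10% TCA fixation, 560 nm) flags overt cytotoxicity.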

[16] = read-out: Interleukin-8 (IL8), CXCL8 (gene 3576); experiment: BSK_LPS_IL8: BioMAP Diversity Plus: LPS Assay for Interleukin-8 (IL8) Biomarker Activity (AID 2283078); conditions: primary human HUVEC with PBMC; actives raise or lower the signal
How it was run: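 ELISA read-out of IL-8 after 24 h chemical treatment of LPS-activated endothelial/PBMC human primary co-cultures. Changes either up or down relative to DMSO; overt cytotoxicity checked by sulforhodamine B staining in parallel wells.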

[17] = BSK_LPS_SRB: Viability Assessment in the BioMAP Diversity Plus: LPS Assay (AID 2283079); conditions: primary human HUVEC with PBMC;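 also: total protein by sulforhodamine B absorbance as a cytotoxicity measure; measured one day after compound addition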
How it was run: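 SRB viability endpoint: cells fixed with 10% TCA, stained with 0.1% SRB, read at 560 nm, 24 h post-dose. HUVEC/PBMC co-culture; signal change in either direction scored relative to DMSO.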

[18] = read-out: Interleukin-1 alpha (IL1a), IL1A (gene 3552); experiment: BSK_LPS_IL1a: BioMAP Diversity Plus: LPS Assay for Interleukin-1 alpha (IL1a) Biomarker Activity (AID 2283080); conditions: primary human HUVEC with PBMC; actives raise or lower the signal
How it was run: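 Readout is IL-1a level by ELISA, 24 h post-dose, fitted as gain or loss relative to DMSO. System: LPS-activated human primary co-culture of vascular endothelium and peripheral blood mononuclear cells, with parallel SRB total-protein cytotoxicity.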

[19] = read-out: Monocyte Chemoattractant Protein-1 (MCP1), CCL2 (gene 6347); experiment: BSK_LPS_MCP1: BioMAP Diversity Plus: LPS Assay for Monocyte Chemoattractant Protein-1 (MCP1) Biomarker Activity (AID 2283081); conditions: primary human HUVEC with PBMC; actives raise or lower the signal
How it was run: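 Secreted MCP-1 read by ELISA at 24 h post-dosing in an LPS-activated co-culture of endothelial cells with peripheral blood mononuclear cells. Fits run in both directions, DMSO as baseline; parallel SRB staining tracks overt cytotoxicity.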

Measured: outcome

Sequence of E-selectin (Homo sapiens) (P16581 whole entry, looked up): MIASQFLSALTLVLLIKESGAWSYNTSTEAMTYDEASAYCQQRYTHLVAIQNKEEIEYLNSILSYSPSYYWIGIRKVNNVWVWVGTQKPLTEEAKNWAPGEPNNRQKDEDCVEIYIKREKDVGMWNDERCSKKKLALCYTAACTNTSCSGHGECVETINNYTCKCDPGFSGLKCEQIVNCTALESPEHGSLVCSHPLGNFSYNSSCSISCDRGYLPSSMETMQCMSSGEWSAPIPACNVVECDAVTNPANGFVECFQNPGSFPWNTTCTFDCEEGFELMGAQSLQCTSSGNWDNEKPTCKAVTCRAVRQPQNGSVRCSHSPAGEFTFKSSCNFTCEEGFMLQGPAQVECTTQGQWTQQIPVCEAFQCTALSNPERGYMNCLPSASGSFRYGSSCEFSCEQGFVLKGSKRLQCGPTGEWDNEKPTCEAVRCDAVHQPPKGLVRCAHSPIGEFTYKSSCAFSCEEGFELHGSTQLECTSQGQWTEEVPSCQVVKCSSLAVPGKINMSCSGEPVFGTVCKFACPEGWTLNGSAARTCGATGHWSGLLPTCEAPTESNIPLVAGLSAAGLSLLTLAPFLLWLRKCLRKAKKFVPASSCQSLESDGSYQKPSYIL

COCCOCCOC
inactive: all assays above

CC(=O)C(C)=CC1C(C)=CCCC1(C)C (stereo unspecified)
inactive: all assays above

c1cc(-c2ccncc2)ccn1
inactive: all assays above

CCCc1cc(=O)[nH]c(=S)[nH]1
inactive: all assays above

NC(=O)Cn1c(=O)cc(CCN2CCN(c3nccc4sccc34)CC2)c2ccc(F)cc21
inactive: all assays above

CCCCCCCCCCC
inactive: all assays above

COc1cc(S(=O)(=O)O)c(C)cc1N=Nc1c(O)ccc2cc(S(=O)(=O)O)ccc12
inactive: all assays above

C=CCOC(=O)c1ccccc1C(=O)OCC=C
inactive: all assays above

Cc1ccc(C)c(O)c1C
inactive: all assays above

Cc1ccc(Cl)cc1
inactive: all assays above

Oc1ccc2c(c1)OC[C@@H](N1CCC(O)(c3ccc(F)cc3)CC1)[C@H]2O
inactive: all assays above

OC[C@@H](O)[C@@H](O)[C@H](O)[C@H](O)CO
inactive: all assays above

CCCCCCCC=O
inactive: all assays above

O=C(O)CCCCC(=O)O
inactive: all assays above

— PubChem BioAssay (EPA / NIEHS)
